The whole screen tested about 68,000 compounds, of which about 2,700 (4%) showed an effect of 50% or more. For the sample, strong results were picked, then their nearest neighbours and some compounds at random.

The assay deals with Plasmodium berghei. The experiment in a line: Screen against P. berghei liver stage (PbLuc), transformed with Luciferase, at 2uM. Particulars: tested at 2 uM. It is filed as functional, HepG2.
As for `CCC(NC1CSCCSC1)c1ccc(S(C)(=O)=O)cc1` (centres undefined), the INHIBITION is 9.51%. In the case of `CN(C)C(=O)CN1CCCCC1c1nc(N)ncc1-c1ccccc1` (centres undefined) it was -19.81%; in that of `CC(C)CC(NC(=O)c1ccc[nH]1)C(=O)N1CCC(CO)CC1` (centres undefined), 20.3%; in that of `Cc1nc(C)n(CC2CCCN2CC(=O)Nc2ccncc2)n1` (centres undefined), -40.36%. To `Cc1cnn(CCNCc2nc(-c3ccccc3Cl)no2)c1` belongs 73.05%; to `O=S(=O)(N1CCOCC1)N1CCC(Oc2cnccn2)CC1`, -7.91%; to `COc1ccc(CCNC(=O)N2CCN(C)[C@@H]3CS(=O)(=O)C[C@@H]32)cc1`, 43.44%. Turning to `CC(C)(CNC(=O)Nc1ccc(S(=O)(=O)C(F)F)cc1)N1CCOCC1`, the INHIBITION was 53.63%. For `CC(C)N1CCO[C@@H]2CN(C(=O)Cc3cccs3)CC[C@@H]2C1`, the INHIBITION was determined as -7.26%. As for `COCCN1CCC(CNC(=O)C2(c3cccc(C)c3)CC2)CC1`, the INHIBITION was 3.9%.

In the case of `O=C1NCCCCC1Sc1n[nH]c(=O)n1C1CC1` (centres undefined), the INHIBITION was determined as -5.76%.

For `CN1CC(=O)N(c2ccsc2)CC12CCN(C(=O)c1ccccc1)C2` (centres undefined), the INHIBITION is 37.45%.

In the case of `CC[C@H]1N(Cc2ccco2)CCC[C@]12CCC(=O)N2C`, the INHIBITION is listed as 23.26%. In the case of `O=C(c1ccncc1)N1C[C@H]2CC[C@@H](C1)N(C(=O)N1CCOCC1)C2` it was -58.5%; in that of `Cc1nc(COCc2cnc3n2CCN(CC2CCC2)C3C)cs1` (centres undefined), 25.35%; in that of `Cc1cc(CN2CCC(CNC(=O)Cc3ccc(F)cc3)C2)[nH]n1` (centres undefined), -73.43%.

For the compound `CCCC(=O)N1CCC(c2nn(C)c(=O)n2-c2ccccc2)CC1`, the INHIBITION is recorded as 60.64%. To `CCc1nnc(CN2CCOC(Cn3cc(C)cn3)C2)o1` (centres undefined) belongs -50.23%. In the case of `COc1ccc(C2=CCN(C(=O)C3CCN(C)C(=O)C3)CC2)cc1` (centres undefined) it was 17.39%; in that of `Cc1cc(CN2CCN(c3ccc4nncn4n3)C(C)C2)no1` (centres undefined), -54.33%; in that of `Cc1c(Cl)cccc1S(=O)(=O)N1CCC2(CC1)OCCS2`, -21.09%. Take `O=S(=O)(N1CCCC1)N1CC(c2ccnc(Nc3ccccn3)n2)C1`: the INHIBITION is 17.72%. Take `CCN1CCn2c(C)cnc2C12CCN(C(=O)NCC(C)C)CC2`: the INHIBITION stood at -29.74%. In the case of `COc1ccc(CN2C[C@@H]3COC[C@@H](N4CCN(C)CC4)[C@@H]3C2)cc1` it was -54.53%; in that of `c1cnc(N2C[C@H]3CCN(CCN4CCCC4)C[C@H]3C2)cn1`, -27.22%; in that of `COCCOCC(=O)N1CCC(O)(c2ccc3nc(C)ccc3c2)CC1`, -3.38%. On to `CCC(=O)N1C[C@@H]2CCN(c3cnccn3)C[C@@H]2C1`, for which the INHIBITION is 40.28%. In the case of `Cc1ccc(CN2CCC3(CCC(=O)N3CC(=O)N(C)C)CC2)s1` it was 22.71%; in that of `CCc1cc(N2CCC(n3cc(C(=O)NC4CC4)nn3)CC2)ncn1`, 52.66%; in that of `Cc1ccc(CC(=O)N2CCCC(n3ccnc3C(C)C)C2)cn1` (centres undefined), 28.65%. In the case of `O=C(NCCCO)c1nnsc1-c1ccc(Cl)cc1` it was 34.52%.

With `CCNc1nc2cn(-c3ccc(C)c(C)c3)c(=O)c-2c[nH]1`, the INHIBITION is -5.34%. To `Cc1ncc2c(n1)CN(CC(=O)Nc1ccncc1)CC2` belongs -63.75%; to `CCC(C)NC(=O)c1cc(S(=O)(=O)N2CCCC2)c(C)s1` (centres undefined), 53.12%; to `O=C(NCCn1cc(Cl)cn1)C1CCN(C(=O)C2CC2)CC1`, 23.64%. To `CCn1nc(C)c2ncnc(N(C)C)c21` belongs -47.86%; to `COCc1csc(NC(=O)NCc2ccc(C)s2)n1`, 50.93%. To `CCN1CCC2(CCN(c3ncccn3)CC2)C1=O` belongs 32.05%. With `CNC(=O)COc1cccc(CNC(=O)c2c(C)noc2C(C)C)c1`, the INHIBITION stood at 74.35%. In the case of `CCCN1CCN(Cc2nccn2CC)C(C)C1` (centres undefined) it was 16.97%; in that of `CC[C@@H](Cn1ncc2ccccc2c1=O)NC(=O)c1cnccn1`, -10.89%.

Turning to `CNc1oc(-c2cc(S(=O)(=O)N3CCCC3)c(C)o2)nc1C#N`, the INHIBITION is on record as -49.59%.

With `O=C(NC[C@]12COC[C@H]1CN(Cc1ccco1)C2)c1ccccc1`, the INHIBITION is reported as -36.34%. To `CCc1noc(C2CCN(C(=O)CCn3nc(C)cc3C)CC2)n1` belongs 12.3%. On to `COc1ccc(CN2CCC(CO)(Cc3ccc(Cl)cc3)CC2)c(O)c1`, for which the INHIBITION is given as 36.34%. Consider `CN(C)C(=O)NC1COC2(CCN(Cc3ccc(Cl)c(F)c3)CC2)C1` (centres undefined), for which the INHIBITION is recorded as -8.04%. As to `Cc1ncc(CNC(=O)N(C)C2CCN(c3ccccc3)C2=O)s1` (centres undefined), the INHIBITION came to -16.12%. Take `OC1(CNc2ccc(Br)cn2)CCOCC1`: the INHIBITION amounted to -58.79%.

As for `CC[C@H]1CN2CC[C@H]1C[C@@H]2CNC(=O)c1ccco1`, the INHIBITION is recorded as 9.42%. To `CCc1nn(-c2cc(Oc3cc(C)ccc3C)nc(C)n2)c(N)c1C#N` belongs 16.91%; to `Cn1cc(C(=O)CC2CCCN2C(=O)c2ccncc2F)cn1` (centres undefined), -5.09%; to `CC(Cn1cccn1)NCC(=O)NC1(C#N)CCCCC1` (centres undefined), 51.14%.

As to `CCOc1ncccc1CNCc1c(C)nn(C)c1N(C)C`, the INHIBITION is 47.87%. To `Cc1cccc(C2(CNC(=O)CO)CCCC2)c1` belongs 35.23%; to `O=C(COCC(=O)N1CCCCCC1)NCc1cccc(Br)c1`, 50.97%. Turning to `Cc1n[nH]c(C)c1CCC(=O)NCC1COc2ccccc2C1` (centres undefined), the INHIBITION came to 11.19%. In the case of `CCOCCC(=O)N1CCCCC1CCn1cccn1` (centres undefined), the INHIBITION is listed as 30.25%.

As to `CCN(CCc1nc2cc(C)ccc2[nH]1)C(=O)[C@@H](N)Cc1c[nH]cn1`, the INHIBITION came out at -2.23%.

`Cc1oncc1C(=O)N1CC[C@H]2[C@H]1CCN2S(C)(=O)=O`: the INHIBITION is recorded as 15.36%. To `O=C(O)c1nnn(-c2ccc(C(F)(F)F)cc2)c1-c1ccncc1` belongs -40.92%; to `CCOC(=O)N1C[C@@H]2CC[C@H]1CN(Cc1ccccc1)C2`, 18.19%. In the case of `COc1ccc(Cl)cc1CN(CC(N)=O)C(C)C`, the INHIBITION was 50.46%. In the case of `COCCn1cc2c(n1)C(CNCc1ccsc1)OCC2` (centres undefined) it was 30.19%; in that of `Cc1ccc(C(=O)N(Cc2ccccc2F)C2CC2)c(=O)[nH]1`, -2.23%; in that of `Cn1ncc2c(N[C@@H]3C[C@H]4CC[C@@H]3C4)nc(-c3ccncc3)nc21`, 67.85%. To `CCc1ncncc1C(=O)NCCNC(=O)c1ccc(C)c(F)c1` belongs -18.39%; to `Cc1nn(C2CCS(=O)(=O)C2)c(O)c1Cc1ccccc1Cl` (centres undefined), -0.89%. As to `CNC(=O)CN1CCC(c2nn(C)c(=O)n2-c2ccccc2)CC1`, the INHIBITION came to 16.93%.

As to `CSc1ccc(CN(C)Cc2noc(C(C)(C)C)n2)cc1`, the INHIBITION is 21.28%. In the case of `Cc1ccc(C)c(CC(=O)NC2CCS(=O)(=O)CC2)c1` it was 29.13%; in that of `Cc1ncc(CN(C)C(=O)Nc2cccc(CN3CCOC3=O)c2)s1`, 56.2%; in that of `CC(Cc1c(F)cccc1F)NC(=O)CSCC(N)=O` (centres undefined), 14.19%. To `O=C(c1ncccn1)N1CCC2(CC1)COC(COc1ccccn1)C2` (centres undefined) belongs 17.35%.

Consider `Cc1cc(C)cc(C(=O)NCCCNc2ncccn2)c1`, for which the INHIBITION is 29.13%.

For `O=C(NCCc1cccs1)N1CCCC1CCCO` (centres undefined), the INHIBITION is 8.03%. To `O=C(C1CCCCC1)N1CC2(CCNCC2)C1` belongs 27.1%; to `CSCCC(=O)N1CCN(CC(C)O)CC1` (centres undefined), 52.3%.

In the case of `Cn1c(=O)oc2cc(Nc3ncc(C#N)cc3Cl)ccc21`, the INHIBITION amounted to 53.13%. To `O=C(Cc1n[nH]c2ccccc12)N1CCCC1Cn1cccn1` (centres undefined) belongs -36.73%; to `COc1c(CNCCC(=O)NC2CCCC2)c(C(C)C)nn1C`, -5.09%; to `CC(=O)N1CCC(c2ccnc(Nc3cnccn3)n2)C1` (centres undefined), 28.45%. Take `COc1ccc2cc(-c3n[nH]cc3CN3CCSCC3)ccc2c1`: the INHIBITION is on record as 30.34%. Regarding `CC(=O)N1CCC(NC(=O)c2cc(Cl)ccc2-n2cnnn2)CC1`, the INHIBITION is on record as 53.19%. Consider `O=C(CCn1cc(Cl)cn1)N1CCN(CC2CC2)[C@@H]2CS(=O)(=O)C[C@@H]21`, for which the INHIBITION was 59.48%.

Regarding `CCNC(=O)C1CCN(Cc2ccc(C(=O)Nc3cnns3)cc2)C1` (centres undefined), the INHIBITION came to 29.78%. To `CC(=O)N1C[C@H]2CC[C@@H](C1)N(S(=O)(=O)c1ccc(C#N)cc1Cl)C2` belongs -0.38%; to `CC(C)Cc1cc(NC(=O)c2ccccc2F)n(C)n1`, -68.24%; to `COc1cccc(CC(=O)N2CCCC(n3nc(C)cc3C)C2)c1` (centres undefined), 62.75%.

Turning to `Cc1cc(C(=O)N2CCc3nc(C4CCCCN4)ncc3C2)cs1` (centres undefined), the INHIBITION is listed as 12.8%. In the case of `c1ccc(Cn2cc3c(n2)C(CNCC2CCOCC2)OCC3)nc1` (centres undefined) it was 26.66%; in that of `Cc1cc(C2CCCN2C(=O)CN2CCc3ccccc32)on1` (centres undefined), 18.37%. To `Cc1nc(CN2CCC(C(=O)O)(n3ccc(C(C)C)n3)CC2)co1` belongs 53.55%; to `COCCN1CCCn2cnc(CNC3CCCC3)c2C1`, -24.29%. For the compound `COCC(=O)N1CC(c2csc(NC(C)=O)n2)C1`, the INHIBITION was determined as 50.74%. In the case of `Cc1ccoc1C(=O)NC1CCN(Cc2cccc3ccccc23)CC1` it was 3.48%; in that of `O=C(c1ccn(-c2cccc(F)c2)n1)N1CCN(CC2CC2)CC1`, -40.27%. In the case of `Cc1ncc2c(n1)CN(CC(=O)Nc1cc(C)on1)CC2` it was 31.57%; in that of `CCCNC(=O)Nc1ccn(CCCOC)n1`, -27.36%. To `CS(=O)(=O)N1C[C@H]2CN(CC3CC3)C(=O)[C@H]2C1` belongs -30.69%.

`O=C(NC1CCN(c2cccc(OC(F)(F)F)c2)C1=O)C1CC1` (centres undefined): the INHIBITION is -0.13%. To `O=C([C@@H]1C[C@H]2[C@H](CCN2Cc2nccs2)O1)N1CCOCC1` belongs -16.93%; to `CC(C)N1CCCn2c(nc(CNC(=O)c3nccn3C)cc2=O)C1`, -25.29%; to `O=C(c1ccnc(-n2cnnc2)c1)N1CCCC2(CCNC2)C1` (centres undefined), 7.67%. Turning to `Cc1nccn1C1CCCN(C(=O)c2ccc3c(c2)COC3)C1` (centres undefined), the INHIBITION is reported as 23.92%.

The values above are taken from ChEMBL document CHEMBL4513216, “Probing the Open Global Health Chemical Diversity Library for Multistage-Active Starting Points for Next-Generation Antimalarials” (ACS Infect Dis, 2020).
